Source: PubChem
MARV entry inh: blocks Marburg virus binding to or entry into cells. Marburg virus pseudotyped entry inhibition, cell reporter. Potency, µM (doses to about 37.8 µM), for inactives: at the top dose activity change, negative = inhibition, most hits filed as inhibitors. actives 1.8% (n = 300,000). AID 540276; calls by dose curve; tested in HEK293 cells; note: potency is the fitted concentration of half-maximal effect; % is set by controls: 0 for no effect and ±100 for the full control effect
Shiga inhibitor: Shiga toxin inhibition; Vero cells, Shiga toxin protein synthesis inhibition reporter; inhibition, % at 38.7 µM; actives 9.2% (n = 290,000); AID 2315; in the data active = inhibition mostly above about 28%, no sharp cut-off; inactive = mostly below about 43%; note: 0% is about no effect
Lassa entry inh: blocks Lassa virus binding to or entry into cells. Lassa virus pseudotype entry inhibition, cell reporter. Potency, µM (series often up to 37.9 µM), for inactives: at the top dose activity change, negative = inhibition, usual class: inhibitors. actives 1.2% (n = 300,000); calls by dose curve; tested in HEK293 cells; note: potency is the fitted concentration of half-maximal effect; % is set by controls: 0 for no effect and ±100 for the full control effect; nearly all actives have a fitted effect of over 50% in size
Cycloheximide cs: counter-screen hit for Shiga toxin inhibitors, cycloheximide. cell reporter, cycloheximide protein synthesis inhibition counterscreen. max response, %. actives 12% (n = 300,000). AID 2314; in the data active = max response mostly above about 13%, no sharp cut-off; inactive = mostly below about 14%; note: read at 38.3 µM for the half of the compounds with a filed dose; 0% is about no effect
Pf growth 96h: P. falciparum growth inhibition at 96 hours; P. falciparum luciferase reporter growth, 96 h; Potency, µM (top dose mostly 28.7 µM), for the others: at the top dose activity change, negative = inhibition, usual class: inhibitors; actives 6.9% (n = 320,000); AID 504834; note: potency is the fitted concentration of half-maximal effect; % is set by controls: 0 for no effect and ±100 for the full control effect
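Delayed-death screen, second-generation endpoint: infected erythrocytes, 2% hematocrit, 0.05% parasitemia final; 96 hours at 37 C, 5% CO2; luciferase detection reagent; luminescence decrease equals reduced growth.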
Pf growth 48h: inhibits P. falciparum growth in the first generation, 48 h; actives 5.9% (n = 310,000); Potency, µM (series often up to 28.7 µM), without a hit: at the top dose activity change, negative = inhibition, actives largely listed as inhibitors; P. falciparum luciferase growth in erythrocytes, 48 h; note: potency is the fitted concentration of half-maximal effect; % is set by controls: 0 for no effect and ±100 for the full control effect
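A one-generation exposure of luciferase-tagged malaria parasites in RPMI 1640/Albumax erythrocyte culture, 37 C and 5% CO2. Inhibition is inferred from decreased luminescence after adding detection reagent.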
Starred values were filed as active, the others as inactive; ? = inconclusive; · = no result shown; ! = a repeat was not active; [ ] = remark or other dose. A selection: hits, their analogues and other compounds. The true share with any hit is near 19%. Unless noted, calls come from the whole dose curve; as a rule, active = well fitted inhibition curve with a large enough effect; inconclusive = small, poorly fitted or top-dose-only effect, or another doubt; inactive = no such curve, though single readings can be large or run the other way.

SMILES	MARV entry inh	Shiga inhibitor	Lassa entry inh	Cycloheximide cs	Pf growth 96h	Pf growth 48h
CCc1cc2c(=O)c(-c3cnn(-c4ccccc4)c3)c(C)oc2c(CN2CCCCC2)c1O	?	11	0%	14	47%	15µM*
CN(C)c1ccc(NC(=O)CCCc2ccccc2)cc1	-4%	100*	1%	36*	·	104%
Cc1cc(C(=O)NCCN2CCOCC2)ccc1[N+](=O)[O-]	?	8	-1%	-2	-28%	48%
CC(C)=CC(=O)Nc1ccc(Cl)cc1	·	55*	·	54*	?	97%
Oc1ccc2ccccc2c1CN1CCN(c2ccccc2)CC1	-23%	11	-7%	-6	?	8.3µM*
Fc1ccc(-c2cc3nc4c(c(N5CCOCC5)n3n2)CCCC4)cc1	?	95*	?	29*	-7%	10µM*
CCOC(=O)N1CCN(S(=O)(=O)/C=C/c2ccccc2)CC1	?	-9	0%	-3	-25%	9%
COc1nc(OC)nc(N2CCC(C(=O)NCC3CCCCC3)CC2)n1	?	16	1%	3	?	-5%
Cc1nnc(NC(=O)CSc2nccn2-c2ccc(Cl)cc2)s1	·	·	11%[46.1 µM]	·	·	·
Cc1ccc(NCc2ccc(C)s2)cc1	·	66*	·	37*	-2%	3%
CCN(CC)C(=O)c1cn(-c2cccc(OC)c2)c(=O)c2ccccc12	·	-12	·	-1	?	-7%
COc1ccc(CCNC(=O)c2ccc(N(C)S(=O)(=O)c3ccccc3)cc2)cc1	-17%[46.1 µM]	-7	-7%	10	?	2.1µM*
COCCCNCC(O)COc1cccc2[nH]c(C)cc12 (stereo unspecified)	-2%[46.1 µM]	-7	6%[46.1 µM]	-1	38%	-11%
CCOC(=O)c1ccc(OCCOc2cccc(C)c2)cc1	·	-4	·	-2	?	?
CCCCC(=O)Nc1ccc(NC(=O)c2ccc([N+](=O)[O-])cc2)cc1OC	1%	-4	0%	2	?	27%
Cc1ccc(-c2nc3ccccc3[nH]2)s1	13µM*	64*	?	52*	11%	-3%
COc1cccc(N(C(=O)CNC(=O)c2ccco2)C(C(=O)NC2CCCC2)c2ccncc2)c1 (stereo unspecified)	-4%	14	-2%	-2	11%	-3%
COc1cc(NC(=O)CCS(=O)(=O)c2ccc(Br)cc2)cc(OC)c1	·	·	23%[46.1 µM]	·	·	·
O=C(CCl)N=c1sccn1Cc1ccc(Cl)cc1Cl	?	18	?	28*	12µM*	?
COc1cc2nc(CN3CCN(S(=O)(=O)c4ccc(C)c(C)c4)CC3)[nH]c(=O)c2cc1OC	3%[46.1 µM]	-13	-25%	-2	?	9.3µM*
CCn1c(C)c(C(=O)Nc2ccc(OC)cc2)c2cc(OC)ccc21	·	27	·	19*	47%	58%
CCOCC(=O)Nc1nnc(Cc2ccc(OC)cc2)s1	5%	13	-21%	0	-24%	-10%
O=C(COC(=O)c1cccc(S(=O)(=O)N2CCOCC2)c1)c1ccccc1	?	100*	·	40*	?	15%
Cc1cc(O)c2c(c1)OC(C)(C)C1=C2CC(C)CC1 (stereo unspecified)	·	·	·	-1	9%	6.6µM*
Cc1cc2oc(C(=O)Nc3ccc(S(=O)(=O)Nc4nccs4)cc3)cc(=O)c2cc1Cl	·	-9	·	-4	13µM*	17%
SMILES	MARV entry inh	Shiga inhibitor	Lassa entry inh	Cycloheximide cs	Pf growth 96h	Pf growth 48h
CN(C)S(=O)(=O)c1ccc(NC(=O)c2cc(-c3cccs3)nc3ccccc23)cc1	?	-2	?	-6	?	?
c1ccc2c(c1)Cn1nnnc1-2	-1%	-13	8%	-3	4.1µM*	8%
Cc1c(OCc2ccc(C(=O)O)o2)ccc2c3c(c(=O)oc12)CCC3	-10%	84*	-25%	21	?	57%
Cc1ccccc1OCC(=O)N/N=C/C=C/c1ccccc1	2%	10	6%	-3	?	0%
CCOC(=O)N1CCC(NC(=O)c2cc3cc4cc(OC)ccc4nc3o2)CC1	?	-5	-7%	-2	7.4µM*	2.9µM*
CCN(CC)c1ccc(/C=N/NC(=O)Nc2ccccc2)cc1	·	71*	·	35*	1%	66%
COCCN(Cc1ccccc1)C(=S)Nc1ccc(OC(F)F)cc1	?	-14	16µM*	-3	24%	7%
Cc1ccc2nc3c(cc2c1)CN(Cc1ccco1)C(=NCC1CCCO1)S3 (stereo unspecified)	-12%[46.1 µM]	-5	?	-1	?	?
Cc1ccc(NC(=O)C2OCCc3ccccc32)cc1Cl (stereo unspecified)	·	58*	·	18*	8.3µM*	-7%
COC(=O)c1ccc(NC(=O)CSc2nncn2C)cc1	2%	4	6%	0	23%	24%
COC(=O)c1ccc(COc2cc(C)cc3oc(=O)c4c(c23)CCCC4)o1	4%	-1	-9%	9	50%	?
CCOc1ccc(-c2cc(CCCC(=O)NCCC(C)C)no2)cc1	-1%[46.1 µM]	134*	-21%[46.1 µM]	25*	?	11%
O=c1c2cc3c(=O)n(-c4ccccc4O)c(=O)c3cc2c(=O)n1-c1ccccc1O	-9%[46.1 µM]	106*	11%[46.1 µM]	27*	-15%	1%
CC(C)(C)OC(=O)N1CCCN(C(=O)Nc2ccc(OC(F)(F)F)cc2)CC1	-5%[46.1 µM]	-4	-7%[46.1 µM]	1	?	?
CCN1CCN(C(=S)Nc2cc(S(=O)(=O)N(CC)CC)ccc2C)CC1	·	7	·	0	1%	0%
CCCCC/C=C\C/C=C\C/C=C\C/C=C\CCCC(=O)NCCO	·	-2	·	5	·	·
COc1c(N2CCN(C(=S)NC3CC4CCC3C4)C(C)C2)c(F)cc2c(=O)c(C(=O)O)cn(C3CC3)c12 (stereo unspecified)	·	7	·	-2	?	?
CC1CCCC(NC(=O)COc2ncnc3ccccc23)C1C (stereo unspecified)	-1%	·	2%	·	·	·
CSc1nccn1C(=O)c1ccccc1[N+](=O)[O-]	·	17	·	-1	37%	26%
c1ccc(CCn2nnnc2CN2CCC(n3nnc4ccccc43)CC2)cc1	6%	-4	8%	-3	79%	?
COn1c(-c2ccccc2)nc2ncccc21	-10%[46.1 µM]	-5	18%[46.1 µM]	4	28%	25%
Clc1ccc(-c2cc(CSc3ccccc3)on2)cc1	?	132*	?	51*	214%	229%
CCc1ccc(-c2cc(C)no2)cc1S(=O)(=O)N1CCN(c2cccc(Cl)c2)CC1	·	·	-23%[46.1 µM]	·	·	·
